# Measured values taken from the supplement of paper PMC4894684.
# Structures can show the parent of a compound that is named as a salt. ± gives the standard deviation of the averaged measurements.
# Tested on: Toxoplasma gondii RH (in HFF)
# Test: parasite growth relative to the screen mean (all compounds = 100%); higher = less inhibition of parasite growth
# Conditions: 5 µM; 72 h; oxygen 21 %
# Outline: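 Library compounds (10 mM DMSO stocks) were pin-transferred to 5 µM final onto confluent human foreskin fibroblasts in 96-well plates, then infected within 2 h with RH β-Gal–GFP Toxoplasma (MOI 1:5) and grown 72 h at 21% O2. Parasite number came from a CPRG β-Gal assay against in-plate standard curves. Growth is expressed relative to the screen mean (all compounds = 100%), averaged over two screens. Uninfected host-cell viability was checked by CellTiter-Blue.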
row,SMILES,parasite growth [%]
1,CCOC(=O)c1cncn1[C@H](C)c1ccccc1 [Etomidate],114 ± 17
2,"CC(=O)N1CC[N+](C)(C)CC1 [4-Acetyl-1,1-dimethylpiperazinium iodide]",130 ± 13
3,Nc1ccncc1 [4-Aminopyridine],157 ± 28
4,CCC[C@@H]1CC2=CC(=O)CC[C@]2(C)[C@H]2CC[C@@]3(C)[C@@H](CC[C@@]3(O)CCC(=O)O)[C@H]12,75.2 ± 19
5,CCOc1cncc(/C=C/CCNC)c1 [TC 2559 difumarate],90.8 ± 7
6,c1ccc(C2CC2)c(OCC2=NCCN2)c1 [Cirazoline hydrochloride],91.7 ± 19
7,N=C(NCc1ccc(Cl)cc1)SCCCc1c[nH]cn1 [Clobenpropit dihydrobromide],106 ± 11
8,CN1C(=O)CCS(=O)(=O)C1c1ccc(Cl)cc1 (stereo not drawn) [Chlormezanone],145 ± 22
9,COc1cc(N)c(Cl)cc1C(=O)NC1CN2CCC1CC2 (stereo not drawn) [Zacopride hydrochloride],142 ± 12
10,CN1C[C@H](C(=O)N[C@]2(C)O[C@@]3(O)[C@@H]4CCCN4C(=O)[C@H](Cc4ccccc4)N3C2=O)C[C@@H]2c3cccc4[nH]cc(c34)C[C@H]21 [Dihydroergotamine mesylate],39.27 ± 0.23
11,N[C@@H]1C[C@H]1c1ccccc1 [Tranylcypromine hydrochloride],130 ± 22
12,CC(=O)N(C)c1cccc(-c2ccnc3c(C(=O)c4cccs4)cnn23)c1 [Indiplon],79.5 ± 17
13,CC(C)[C@@]1(NC(=O)[C@@H]2C[C@@H]3c4cccc5[nH]cc(c45)C[C@H]3N(C)C2)O[C@@]2(O)[C@@H]3CCCN3C(=O)[C@H](Cc3ccccc3)N2C1=O [Dihydroergocristine mesylate],8.76 ± 1.6
14,C=CCN1CC[C@]23c4c5ccc(O)c4O[C@H]2C(=O)CC[C@@]3(O)[C@H]1C5 [Naloxone hydrochloride],143 ± 14
15,"C=CCN1CC[C@]2(C)c3cc(O)ccc3C[C@H]1C2C (single isomer, unassigned; (+))",97.7 ± 5.9
16,C=C(C)CN1CC[C@@]23c4c5ccc(O)c4O[C@H]2c2[nH]c4ccccc4c2C[C@]3(O)C1C5 [SDM25N hydrochloride],77.5 ± 21
17,N=C(N)NN [Aminoguanidine hydrochloride],124 ± 28
18,Cc1ncsc1CCCl [Chlormethiazole hydrochloride],60 ± 21
19,CN1[C@@H]2CC[C@H]1CC(OC(=O)N1Cc3ccccc3NC1=O)C2 (stereo partly drawn) [DAU 5884 hydrochloride],97.7 ± 16
20,Cc1onc(O)c1CC(N)C(=O)O (racemic),107 ± 41
21,Cc1onc(O)c1CC(N)C(=O)O (racemic) [(RS)-AMPA hydrobromide],121 ± 16
22,O=C1NCN(c2ccccc2)C12CCN(CC1COc3ccccc3O1)CC2 (stereo not drawn) [Spiroxatrine],140.8 ± 0.7
23,Cc1onc(O)c1C[C@H](N)C(=O)O,113 ± 34
24,O=c1ccc2[nH]cc(C3=CCNCC3)c2[nH]1,65.2 ± 3.1
25,CCC1(C2=NCCN2)Cc2ccccc2O1 (stereo not drawn) [Efaroxan hydrochloride],113 ± 6.3
26,N[C@@]1(C(=O)O)CC[C@@H](C(=O)O)C1,111 ± 27
27,NCCc1c[nH]c2ccc(C(N)=O)cc12 [5-Carboxamidotryptamine maleate],158 ± 72
28,N#Cc1ccc(N2CCN(C(=O)COc3ccc4[nH]cc(CCN)c4c3)CC2)cc1 [Donitriptan hydrochloride],78.6 ± 12
